Consider 35 molecules from PubChem BioAssay (NCATS).

SMILES strings stand for the structures. Unmarked numbers belong to inactive results. Records with an inconclusive call do not appear. The source made the active and inactive calls. Calls come from the whole dose curve; as a rule, active = well fitted curve in the direction sought with a large enough effect; inconclusive = small, poorly fitted or top-dose-only effect, or another doubt; inactive = no such curve, though single readings can be large; an effect the other way counts as inactive or inconclusive.

Tested on in the first test: not listed separately
Put plainly: Inducers of the Endoplasmic Reticulum Stress Response (ERSR) in human glioma: Validation (AID 504836). Note: 0% is about no effect. The settings on record: human glioma cells, ER stress response reporter; series mostly up to 38.3 µM; activation: at the top concentration. The method, boiled down: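 Stably transfected U87-MG glioma cells carrying a GRP78-based luciferase sensor; 16 h compound incubation. Luminescence end-point read 10 min after Bright-Glo addition at room temperature.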
As to `FC(F)(F)c1ccccc1-n1ccnc1`, the “activation” value was -5.84%.

Turning to `NC(=O)c1cnccn1`, the “activation” value was -2.75%.

On to `C[N+](C)(C)CCOC(N)=O`, for which the “activation” value was 2.42%.

For `CCN1CCCC1CNC(=O)c1cc(S(=O)(=O)CC)c(N)cc1OC` (stereo unspecified), the “activation” value was -3.25%.

As for `NC/C=C/C(=O)O`, the “activation” value is 4.31%.

As to `CCC1(C)CC(=O)NC1=O` (stereo unspecified), the “activation” value was -4.67%.

Take `CC[N+](CC)(CC)CCOc1cccc(OCC[N+](CC)(CC)CC)c1OCC[N+](CC)(CC)CC`: the “activation” value is -5.57%.

Turning to `CCn1cc(C(=O)O)c(=O)c2cc(F)c(N3CCNC(C)C3)c(F)c21` (stereo unspecified), the “activation” value was -0.628%.

Turning to `CN(C)CCOC(=O)COc1ccc(Cl)cc1`, the “activation” value is 0.5%.

On to `CCOC(=O)c1cnc2c(cnn2CC)c1NN=C(C)C`, for which the “activation” value was -1.91%.

`Nc1cc(=O)[nH]c(N)n1`: the “activation” value was 0.0828%.

As for `COCCOC(=O)C1=C(C)NC(C)=C(C(=O)OC(C)C)C1c1cccc([N+](=O)[O-])c1` (stereo unspecified), the “activation” value was -1.48%.

For the molecule `CCn1nc(C(=O)O)c(=O)c2cc3c(cc21)OCO3`, the “activation” value is -3.52%.

In the case of `CN1C(C(=O)Nc2ccccn2)=C(O)c2ccccc2S1(=O)=O`, the “activation” value was -0.518%.

As to `CCCNC(C)C(=O)Nc1ccccc1C` (stereo unspecified), the “activation” value is -2.81%.

Consider `O=C(O)CCCCCCCC(=O)O`, for which the “activation” value is -4.23%.

In the case of `CNCC(O)c1ccc(O)c(O)c1` (stereo unspecified), the “activation” value is -3.67%.

With `NCCCNCCSP(=O)(O)O`, the “activation” value was 1.55%.

On to `CC(C)(C)NCC(O)c1cc(O)cc(O)c1` (stereo unspecified), for which the “activation” value is 2.91%.

On to `O=C(O)CN(CCN(CC(=O)O)CC(=O)O)CCN(CC(=O)O)CC(=O)O`, for which the “activation” value is -2.97%.

Turning to `CCN(CC)CCNC(=O)c1ccc(N)cc1`, the “activation” value is -0.55%.

For `COc1ccc(C2CNC(=O)C2)cc1OC1CCCC1` (stereo unspecified), the “activation” value was -0.709%.

As to `CC(=O)OCC1=C(C(=O)O)N2C(=O)[C@@H](NC(=O)Cc3cccs3)[C@H]2SC1`, the “activation” value is 2.12%.

Consider `N[C@@H](COP(=O)(O)O)C(=O)O`, for which the “activation” value is -0.864%.

With `COC(=O)[C@@H]1[C@H]2C[C@H]3c4[nH]c5ccccc5c4CCN3C[C@@H]2CC[C@@H]1O`, the “activation” value is -3.44%.

For the next test, the target named is Ubiquitin carboxyl-terminal hydrolase 1 (Homo sapiens) (UniProt O94782). Put plainly: Inhibitors of USP1/UAF1: Pilot qHTS (AID 504865).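 For activity change, negative = inhibition: rhodamine fluorescence freed from ubiquitin-rhodamine substrate followed over time; top concentration of the series differs between compounds; % is set by controls: 0 for no effect and ±100 for the full control effect.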 Note: nearly all actives have a fitted effect of over 35% in size. Note: potency is the fitted concentration of half-maximal effect. The following applies: purified USP1/UAF1, Ub-rhodamine cleavage fluorescence; series mostly up to 114 µM; activity change, negative = inhibition: at the top concentration. The procedure, abridged: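 1nM USP1/UAF1 + cpd, 15 min RT; start w/ Ub-Rho 150nM final; kinetic FL 480/540 nm, 6 reads q60 s. Buffer 50mM HEPES pH 7.8, 0.5mM EDTA, 1mM TCEP, 0.01% Tween-20, 0.1 mg/ml BSA.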
Ubiquitin carboxyl-terminal hydrolase 1 (Homo sapiens), sequence (O94782 whole entry, looked up): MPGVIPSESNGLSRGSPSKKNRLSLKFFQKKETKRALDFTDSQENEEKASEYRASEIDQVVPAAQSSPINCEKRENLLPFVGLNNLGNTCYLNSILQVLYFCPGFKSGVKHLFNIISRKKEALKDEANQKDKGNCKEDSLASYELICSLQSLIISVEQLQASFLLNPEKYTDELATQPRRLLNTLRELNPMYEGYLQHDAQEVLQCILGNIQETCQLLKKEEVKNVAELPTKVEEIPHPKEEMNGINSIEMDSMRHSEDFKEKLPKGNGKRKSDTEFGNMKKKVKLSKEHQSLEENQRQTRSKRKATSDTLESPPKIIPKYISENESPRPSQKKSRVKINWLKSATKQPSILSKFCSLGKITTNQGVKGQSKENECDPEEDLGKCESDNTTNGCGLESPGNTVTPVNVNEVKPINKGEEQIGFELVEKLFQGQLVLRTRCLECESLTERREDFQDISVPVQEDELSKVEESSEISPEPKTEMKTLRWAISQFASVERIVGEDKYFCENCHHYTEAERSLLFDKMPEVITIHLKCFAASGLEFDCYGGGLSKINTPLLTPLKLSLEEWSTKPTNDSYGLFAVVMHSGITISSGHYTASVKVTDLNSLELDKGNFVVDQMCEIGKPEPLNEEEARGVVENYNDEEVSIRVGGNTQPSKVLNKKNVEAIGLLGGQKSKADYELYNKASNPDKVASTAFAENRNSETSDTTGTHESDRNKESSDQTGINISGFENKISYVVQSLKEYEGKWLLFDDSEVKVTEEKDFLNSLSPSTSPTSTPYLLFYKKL
(qHTS replaces the single test concentration by a dilution series.)
For `CC(C)(C)c1ccc(O)cc1`, the “activity change, negative = inhibition” value is -6%.

Regarding `COP(=S)(OC)SCN1C(=O)c2ccccc2C1=O`, the “activity change, negative = inhibition” value was -6.72%.

Turning to `COc1cc(OC)c(OC)cc1C=O`, the “activity change, negative = inhibition” value is -8.77%.

As to `CC[N+](CC)(CC)CCOc1cccc(OCC[N+](CC)(CC)CC)c1OCC[N+](CC)(CC)CC`, the Potency result is “inactive”.

`CCOC(=O)CC(SP(=S)(OC)OC)C(=O)OCC` (stereo unspecified): the “activity change, negative = inhibition” value is -8.82%.

`Cc1cc(=O)n(-c2ccccc2)n1C`: the Potency entry is “inactive”.

As for `O=C1OC(c2ccc(O)c(S(=O)(=O)O)c2)(c2ccc(O)c(S(=O)(=O)O)c2)c2c(Br)c(Br)c(Br)c(Br)c21`, the Potency is 50.1 µM (active).

`CCC1(CC)C(=O)C=CNC1=O`: the Potency entry is “inactive”.

Turning to `Cc1cc(C(C#N)c2ccc(Cl)cc2)c(Cl)cc1NC(=O)c1cc(I)cc(I)c1O` (stereo unspecified), the Potency is 50.1 µM (active).

With `FC1(F)C(F)(F)C(F)(F)C2(F)C(F)(F)C(F)(F)C(F)(F)C(F)(F)C2(F)C1(F)F` (stereo unspecified), the Potency was 79.4 µM (active).

As to `CCC1(c2ccccc2)C(=O)N(COC)C(=O)N(COC)C1=O`, the “activity change, negative = inhibition” value is -2.67%.
